Assay results published in article PMC7826789 (International Journal of Molecular Sciences, 2021).

These compounds were tested on CAMKK2. Details: Compound Concentration (nM):1000.
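Further: KINOMEscan scanMAX binding as percent activity remaining versus control; lower means stronger binding.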

First: O=C(Nc1n[nH]c2nc(-c3ccc(O)cc3)c(Br)cc12)C1CC1 [SB-725317]
Second: CC1=C(C(=O)Nc2ccc3[nH]ncc3c2)C(c2ccc(Cl)c(Cl)c2)CC(=O)N1 (stereo not drawn) [GSK299115A]
The “Percent Control” value of the first is higher: 100% for the first, 85% for the second.

Going from `COc1cccc(-c2c[nH]c3c(N/N=C/c4ccncc4)ncnc23)c1` [GW814408X] to `COc1cccc(-n2ncc3c(N/N=C/c4ccncc4)ncnc32)c1` [GW784752X], the “Percent Control” value rises from 95% to 100%.

Compared with `Cl.O=C(O[C@H]1CN[C@H](C#Cc2cc3ncnc(Nc4ccc5c(cnn5Cc5ccccc5)c4)c3s2)C1)N1CCOCC1` [GSK200398A], `CN(C)c1cc2c(Nc3ccc4c(cnn4Cc4ccccc4)c3)ncnc2cn1` [GW282974X] is lower in “Percent Control” value: 86% for the first, 73% for the second.

First: CCS(=O)(=O)c1ccc(OC)c(Nc2ncc(-c3cccc(OC)c3)o2)c1 [GW580509X]
Second: CCS(=O)(=O)c1ccc(OC)c(Nc2ncc(-c3cccc(F)c3)o2)c1 [GW621970X]
The “Percent Control” value of the first is lower: 79% for the first, 100% for the second.

Compared with `COc1ccc2cc(-c3c(-c4ccncc4)nc(-c4ccc(S(C)(=O)=O)cc4C)n3C)ccc2c1` [SB-633825], `CCc1ccc(Oc2nccc(-c3c(-c4ccc(F)cc4)ncn3C3CCNCC3)n2)cc1` [SB-242719] is higher in “Percent Control” value: 73% for the first, 100% for the second.

First: COc1ccc(COc2ccc(Cc3cnc(N)nc3N)cc2OC)cc1 [GW632580X]
Second: COc1cc2ncn(-c3cc(O[C@H](C)c4ccccc4Cl)c(C(N)=O)s3)c2cc1OC [GSK237701A]
The “Percent Control” value of the first is higher: 98% for the first, 43% for the second.

Compared with `C[C@@H](Oc1cc(-n2cnc3ccc(OC4CCN(C)CC4)cc32)sc1C(N)=O)c1ccccc1Cl` [GSK579289A], `Cl.O=S1CCN(Cc2ccc(-c3ccc4ncnc(Nc5ccc(OCc6ccccc6)c(F)c5)c4c3)o2)CC1` [GW576924A] is higher in “Percent Control” value: 67% for the first, 100% for the second.

First: COc1cc(N2CCN(C(C)C)CC2)ccc1Nc1nc(Nc2ccc(F)cc2C(=O)NC[C@@H](O)CO)c2cc[nH]c2n1 [GSK1392956A]
Second: COc1cc(C)c(N(C)C(=O)CN(C)C)cc1Nc1nc(Nc2cccc(F)c2C(N)=O)c2cc[nH]c2n1 [GSK2219385]
The “Percent Control” value of the first is lower: 45% for the first, 94% for the second.

Compared with `Cl.O=C(Nc1ccc(Oc2ccc3[nH]c(NC(=O)c4ccccc4)nc3c2)cc1)Nc1cc(C(F)(F)F)ccc1F` [GW709042A], `Nc1ncnc2occ(-c3ccc(NC(=O)Nc4cc(C(F)(F)F)ccc4F)cc3)c12` [GW770249X] is lower in “Percent Control” value: 100% for the first, 82% for the second.

First: CC1=C(C(=O)Nc2ccc3[nH]ncc3c2)C(c2ccc3ccccc3c2)CC(=O)N1 (stereo not drawn) [GSK270822A]
Second: C/C(Nc1ccc(S(N)(=O)=O)cc1)=C1/C(=O)Nc2ccccc21 [GW335962X]
The “Percent Control” value of the first is lower: 69% for the first, 82% for the second.

Compared with `O=C1Nc2ccc(C(=O)c3ccco3)cc2C1=Cc1cc(Cl)c(O)c(Cl)c1` [GW406108X], `CC(C)COC(=O)c1ccc2c(c1)/C(=C/Nc1ccc(S(N)(=O)=O)cc1)C(=O)N2` [GW416981X] is higher in “Percent Control” value: 31% for the first, 100% for the second.

Compared with `COc1ccc2[nH]c3c4[nH]c5ccc(OC)cc5c4c4c(c3c2c1)C(=O)NC4=O` [GW296115X], `NS(=O)(=O)c1ccc(N/N=C2\C(=O)Nc3ccc(Cl)cc32)cc1` [GW280670X] is higher in “Percent Control” value: 74% for the first, 100% for the second.

First: CN(C)CCNC(=O)Nc1ccc(N(C)c2ccnc(Nc3ccc(CS(C)(=O)=O)cc3)n2)cc1.Cl [GW830900A]
Second: NS(=O)(=O)c1ccc(N/N=C2\C(=O)Nc3ccc(C(=O)NCCc4c[nH]cn4)cc32)cc1 [GW300660X]
The “Percent Control” value of the first is lower: 93% for the first, 100% for the second.

`Cl.c1ccc(Cc2nc3ccc(Nc4ncnc5ccccc45)cc3[nH]2)cc1` [GR269666A] and `COc1cc(C=NNc2ncnc3c2cnn3-c2ccccc2)ccc1O` [GW513184X] are the same in “Percent Control” value: 100% for the first, 100% for the second.

First: COc1ccc2c(-c3ccnc(Nc4cccc(OC(F)(F)F)c4)n3)cnn2n1 [GW810372X]
Second: NS(=O)(=O)c1ccc(Nc2ncc(-c3ccccc3)o2)cc1 [GW572399X]
The “Percent Control” value of the first is lower: 81% for the first, 100% for the second.

Going from `COc1cc(/C=N/Nc2ncnc3[nH]ncc23)ccc1O` [GW578748X] to `NS(=O)(=O)c1ccc(N/N=C2\C(=O)Nc3ccc(-c4cnco4)cc32)cc1` [GW276655], the “Percent Control” value falls from 88% to 83%.

With `CCn1c(-c2nonc2N)nc2c(C#CC(C)(C)O)nc(OCCNC)cc21.Cl` [GSK949675] the “Percent Control” value was 100%.
